Screens from PubChem.
Bead autofluor: counter-screen for toxin protease inhibitors: compound fluorescence | compound autofluorescence counterscreen, microsphere flow cytometry; active compounds read high | fluorescence intensity (no concentration beside the values) | actives 3.1% (n = 360,000); in the data active means fluorescence intensity above about 16000; inconclusive means no clear call, values can overlap the other calls
MazF activator: increases E. coli MazEF RNase cleavage of RNA. actives 0.32% (n = 350,000). P0AE70. activation, % at 20 µM. FAM/BHQ RNA-DNA oligo cleavage fluorescence, 5 h. AID 504720; in the data active means activation above about 50%
BoNT-A LC inh2: blocks Botulinum neurotoxin A light chain protease. multiplex microsphere protease substrate cleavage, flow cytometry. inhibition, % at 10 µM. actives 0.17% (n = 360,000). AID 588499; further: plate controls were buffer without enzyme for full effect and enzyme alone for no effect
Anthrax LF inh2: anthrax lethal factor protease inhibition. multiplex microsphere protease cleavage assay, LF. inhibition, % at 10 µM. actives 0.12% (n = 360,000). AID 588501; further: plate controls were buffer without enzyme for full effect and enzyme alone for no effect
Target sequence (P15917 whole entry, looked up): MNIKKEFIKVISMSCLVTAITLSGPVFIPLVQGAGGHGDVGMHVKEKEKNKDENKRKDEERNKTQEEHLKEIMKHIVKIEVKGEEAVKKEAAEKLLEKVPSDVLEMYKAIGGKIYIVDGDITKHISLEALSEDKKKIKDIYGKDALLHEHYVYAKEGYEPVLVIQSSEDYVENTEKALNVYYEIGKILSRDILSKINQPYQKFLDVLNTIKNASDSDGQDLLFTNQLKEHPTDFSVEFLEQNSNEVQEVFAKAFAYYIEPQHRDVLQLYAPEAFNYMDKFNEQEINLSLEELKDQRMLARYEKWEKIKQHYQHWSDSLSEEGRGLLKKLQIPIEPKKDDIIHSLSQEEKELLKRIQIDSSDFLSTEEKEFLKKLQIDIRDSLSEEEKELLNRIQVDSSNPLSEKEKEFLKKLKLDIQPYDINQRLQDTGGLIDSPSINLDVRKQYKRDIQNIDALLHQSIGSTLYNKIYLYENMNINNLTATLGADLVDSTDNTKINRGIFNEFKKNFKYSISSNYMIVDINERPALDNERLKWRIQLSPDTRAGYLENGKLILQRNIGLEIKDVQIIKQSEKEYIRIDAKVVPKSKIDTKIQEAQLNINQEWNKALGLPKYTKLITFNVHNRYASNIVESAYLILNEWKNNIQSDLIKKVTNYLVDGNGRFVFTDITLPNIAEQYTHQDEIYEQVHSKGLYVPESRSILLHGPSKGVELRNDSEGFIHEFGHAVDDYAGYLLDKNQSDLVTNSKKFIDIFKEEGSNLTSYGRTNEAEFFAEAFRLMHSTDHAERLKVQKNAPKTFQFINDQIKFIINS
BoNT-F LC inh: inhibitors of Botulinum neurotoxin F light chain protease; Multiplex microsphere protease cleavage assay, flow cytometry; inhibition, % at 10 µM; actives 0.22% (n = 360,000); in the data active means inhibition above about 35%, passing the limit was not always enough; inconclusive means no clear call, values can overlap the other calls; further: plate controls were buffer without enzyme for full effect and enzyme alone for no effect
* hit, by the source's call; ? = inconclusive; / = no result given. Most compounds without a hit are left out; they make up all but 3.7% or so of the library. Unless noted, no stated cut-off is given here; in the data, active means inhibition above about 30%; inconclusive means no clear call, values can overlap the other calls; inactive means below that.

SMILES	Bead autofluor	MazF activator	BoNT-A LC inh2	Anthrax LF inh2	BoNT-F LC inh
Cc1c(S(=O)(=O)Nc2ccc3c(c2)OCCO3)c(=O)n(C)c(=O)n1C	5615	-2.3	-1.2	-8.0	5.2
CCOC(=O)c1ccccc1NC(=O)COC(=O)c1ccc(C)c(S(=O)(=O)N2CCOCC2)c1	?	5.5	1.3	?	10.1
COc1ccc(CCC(=O)Nc2cc(S(=O)(=O)N3CCCCC3)ccc2N(C)C)cc1	5479	0.6	0.3	0.5	10.9
COc1ccccc1C(=O)COC(=O)CN1C(=O)C2CC=CCC2C1=O (stereo not given)	5170	1.3	1.6	4.9	-2.2
Cc1nnc(N2C(=O)C(O)=C(C(=O)c3ccco3)C2c2ccc(C(C)(C)C)cc2)s1 (stereo not given)	3438	191.9*	0.5	0.0	-11.1
COc1ccc2nc(C)cc(SCC(=O)NNC(=O)COc3ccc(C)cc3)c2c1	8511	51.2*	0.1	-3.5	7.4
O=C(NCc1ccccn1)Nc1cccc([N+](=O)[O-])c1	5244	-8.1	-0.4	1.9	7.0
CCOC(=O)C(C)C1(O)c2ccccc2-c2ncccc21 (stereo not given)	23373*	-2.1	?	-2.0	-7.5
CCCc1cc(C(N)=O)c(NC(=O)c2ccoc2C)s1	23003*	11.5	-8.0	-1.3	-11.7
COc1ccc(-c2cc3nc4n(c(=O)c3s2)CCC4)cc1	23433*	6.3	?	0.4	1.0
COc1cc2c(cc1OC)CN(S(=O)(=O)/C=C/c1ccccc1)CC2	3399	8.8	-0.3	3.8	39.9*
Cc1cc(=O)[nH]c(SCc2cccc(Br)c2)n1	2170	-5.9	0.9	-0.7	3.1
CCc1nn(C(C)C(=O)NCc2ccc(Cl)cc2)c(=O)c2cc3occc3n12 (stereo not given)	5433	-1.8	0.7	1.3	-7.3
COc1ccc(N2CCN(C3CCCN(C(=O)c4cccc(C)n4)C3)CC2)cc1 (stereo not given)	4404	-11.4	2.0	0.7	19.4
COc1ccc(-c2ccc(C3C(C#N)=C(N)Oc4n[nH]c(C)c43)o2)cc1 (stereo not given)	21391*	6.0	?	-0.7	-3.9
Cc1ccccc1CSCCNS(C)(=O)=O	17003*	2.3	-1.6	-4.4	-1.5
CCC(NC(=O)c1ccccc1NC(=O)C(C)(C)C)C(=O)N1CC(C)OC(C)C1 (stereo not given)	/	52.1*	/	/	/
CCOc1cccc2cc(-c3csc(NC(=O)CCC(=O)N4CCC(C)CC4)n3)c(=O)oc12	22950*	-4.9	-1.2	0.5	-1.9
CCNC(=S)NNC(=O)c1cccn(Cc2ccc(Cl)cc2Cl)c1=O	22212*	-1.1	?	-1.3	-3.2
CC(C)c1ccc(C(=O)N2CCCCC2c2cc(C(=O)NCc3cccnc3)no2)cc1 (stereo not given)	3875	/	-1.1	-9.1	-14.8
Cc1ccc2nsnc2c1S(=O)(=O)NCc1cccnc1	22869*	-6.7	-0.7	-1.7	-2.9
Cn1c(=O)oc2ccc(C(=O)CSc3nnnn3-c3ccccc3)cc21	19593*	-9.4	?	-8.2	-1.1
COC(=O)[C@H](Cc1ccccc1)NC(=O)NCc1ccccc1	/	-0.7	/	/	/
Cc1ccc(N2C(=O)NC(=O)C3(Cc4ccccc4N4CCCC43)C2=O)cc1 (stereo not given)	19892*	-2.4	?	1.8	1.6
O=C(Nc1nnc(C2CCCO2)s1)c1ccc(Br)cc1 (stereo not given)	23157*	0.1	0.0	-4.0	0.1
SMILES	Bead autofluor	MazF activator	BoNT-A LC inh2	Anthrax LF inh2	BoNT-F LC inh
C=CCCCOc1ccc(C(=O)O)cc1	21372*	-3.5	-2.6	-1.9	-2.1
O=C(c1ccc(NS(=O)(=O)c2ccc3c(c2)OCCO3)cc1)N1CCCCC1	4597	1.1	-0.1	4.0	1.7
Oc1ccc2c(c1)C1CCCC1(N1CCOCC1)O2 (stereo not given)	3915	9.0	0.6	1.4	1.4
Cc1ccc(C(=O)Nc2ccncc2)c(C)c1	2925	6.3	3.5	-9.0	6.5
Cc1cc(N(C)C)nc(Nc2ccccc2)n1	5691	4.0	3.9	2.0	-4.7
Cc1cc(C)n(CCCNC(=O)c2ccc(S(=O)(=O)NCc3ccco3)cc2)n1	21580*	-7.1	?	-1.6	-0.4
Cc1ccccc1OCCC(=O)OCC(=O)NNC(=O)c1cccs1	2778	-3.3	0.3	-5.6	-0.2
CCOC(=O)C1=C(Cc2ccc(OC)cc2)C(=O)c2ccccc2C1=O	15161	216.9*	?	-10.6	-9.7
O=C(CS(=O)c1cccc(C(F)(F)F)c1)Nc1ccc(Cl)cc1Cl (stereo not given)	5567	-8.7	0.4	-2.0	2.6
Cc1ccc(C)c(Cc2c(C)nc3c(C(=O)N4CCOCC4)cnn3c2C)c1	22707*	-5.6	1.9	-0.7	3.7
Cc1nn(C)c2nc(-c3cccs3)cc(C(F)(F)F)c12	3340	-26.2	0.7	-2.2	2.0
Cc1nc2ncnn2c(C)c1CCC(=O)N1CCOCC1	22539*	-1.1	1.5	-4.7	5.2
c1ccc(C[C@H]2CN=C(Nc3ccccc3)N2CC2CCCCCC2)cc1	3048	11.3	0.2	-8.9	-9.6
O=C(Nc1cccnc1)c1ccc2c(c1)C(=O)N(Cc1cccnc1)C2=O	23004*	3.3	-0.5	-0.7	-2.1
O=c1[nH]c(SCC2CCCCO2)nc2ccccc12 (stereo not given)	21391*	-4.1	?	0.3	0.2
CC(=O)Nc1ccc(Nc2ncnc3c2cnn3-c2ccc(C)cc2C)cc1	?	2.7	0.6	?	?
Cc1nn(CC(=O)OCC(=O)c2ccccc2)c(C)c1[N+](=O)[O-]	3711	9.4	0.0	-1.9	4.2
Cc1c(C(=O)NCc2ccccn2)sc2nc(-c3ccc(F)cc3)cn12	19364*	0.2	1.2	-7.7	0.9
O=C(Nc1ccc(O)c(-c2nc3ccccc3s2)c1)c1cccs1	2576	52.9*	-0.3	-1.3	-3.7
CC(Oc1cc2oc(=O)c3c(c2cc1Cl)CCC3)C(=O)NCCN1CCOCC1 (stereo not given)	5163	-24.7	0.8	0.0	4.5
CC(C)CN(C(=O)CCCOc1ccc(Cl)cc1Cl)c1c(N)n(Cc2ccccc2)c(=O)[nH]c1=O	5801	0.1	0.7	-0.7	-7.1
OCCN(Cc1ccccc1)Cc1cccc(F)c1	20011*	4.6	-1.3	0.9	-0.2
CCN(C(=O)C1CSC2(C)CCC(=O)N12)c1nc2c(C)cccc2s1 (stereo not given)	4745	3.1	-4.9	2.2	5.8
CC(=O)c1nn(-c2cccc(Br)c2)cc1C(=O)c1ccc(C)cc1	?	1.4	-1.4	?	?
CCCCNC(=O)N(O)C1N(/N=C/c2ccccc2OC)C(=S)SC1(C)C (stereo not given)	3477	3.7	-0.7	-7.4	61.7*
CNC(=O)c1cc(C(=O)c2ccc(F)cc2C(F)(F)F)c[nH]1	3472	6.8	-0.5	4.6	9.8
C[C@H]1CN([C@@H](C)CO)C(=O)CCCn2nncc2CO[C@@H]1CN(C)Cc1cccc(O)c1	4047	-1.5	-1.4	5.0	-3.8
N#CCCN(Cc1ccccc1)C(=S)NC(=O)c1ccccc1	21936*	-6.6	?	-1.0	2.4
COCc1nnc(NS(=O)(=O)c2c(C)cc(C)cc2C)s1	23383*	3.1	-0.2	-0.3	-0.3
CCCCOC(=O)CCn1[nH]c(=O)c2ccccc2c1=O	22758*	3.6	-0.8	-2.3	0.4
